Experimental data as given in ChEMBL document CHEMBL3988442, “University of Dundee, Small-Polar-MMV Screening Library” (2021).
For some of these results: Measured potencies and affinities stand elsewhere.

How the values were obtained:
Set-up in all cases: scale not given: direction of the effect not stated beside the values
[1] = molecular target: Protein translocase subunit SecA (Escherichia coli (strain K12)) (UniProt P10408); assay: Assay to Identify E. coli SecA ATPase Inhibitors; format: functional; conditions: 30 µM
[2] = molecular target: T1, Ubiquitin-activating enzyme e1, putative (Leishmania donovani (strain BPK282A1)) (UniProt E9BSI1); assay: Leishmania donovani Ubiquitin Activating Enzyme (LdE1); format: functional; conditions: 30 µM
T1 sequence (whole entry): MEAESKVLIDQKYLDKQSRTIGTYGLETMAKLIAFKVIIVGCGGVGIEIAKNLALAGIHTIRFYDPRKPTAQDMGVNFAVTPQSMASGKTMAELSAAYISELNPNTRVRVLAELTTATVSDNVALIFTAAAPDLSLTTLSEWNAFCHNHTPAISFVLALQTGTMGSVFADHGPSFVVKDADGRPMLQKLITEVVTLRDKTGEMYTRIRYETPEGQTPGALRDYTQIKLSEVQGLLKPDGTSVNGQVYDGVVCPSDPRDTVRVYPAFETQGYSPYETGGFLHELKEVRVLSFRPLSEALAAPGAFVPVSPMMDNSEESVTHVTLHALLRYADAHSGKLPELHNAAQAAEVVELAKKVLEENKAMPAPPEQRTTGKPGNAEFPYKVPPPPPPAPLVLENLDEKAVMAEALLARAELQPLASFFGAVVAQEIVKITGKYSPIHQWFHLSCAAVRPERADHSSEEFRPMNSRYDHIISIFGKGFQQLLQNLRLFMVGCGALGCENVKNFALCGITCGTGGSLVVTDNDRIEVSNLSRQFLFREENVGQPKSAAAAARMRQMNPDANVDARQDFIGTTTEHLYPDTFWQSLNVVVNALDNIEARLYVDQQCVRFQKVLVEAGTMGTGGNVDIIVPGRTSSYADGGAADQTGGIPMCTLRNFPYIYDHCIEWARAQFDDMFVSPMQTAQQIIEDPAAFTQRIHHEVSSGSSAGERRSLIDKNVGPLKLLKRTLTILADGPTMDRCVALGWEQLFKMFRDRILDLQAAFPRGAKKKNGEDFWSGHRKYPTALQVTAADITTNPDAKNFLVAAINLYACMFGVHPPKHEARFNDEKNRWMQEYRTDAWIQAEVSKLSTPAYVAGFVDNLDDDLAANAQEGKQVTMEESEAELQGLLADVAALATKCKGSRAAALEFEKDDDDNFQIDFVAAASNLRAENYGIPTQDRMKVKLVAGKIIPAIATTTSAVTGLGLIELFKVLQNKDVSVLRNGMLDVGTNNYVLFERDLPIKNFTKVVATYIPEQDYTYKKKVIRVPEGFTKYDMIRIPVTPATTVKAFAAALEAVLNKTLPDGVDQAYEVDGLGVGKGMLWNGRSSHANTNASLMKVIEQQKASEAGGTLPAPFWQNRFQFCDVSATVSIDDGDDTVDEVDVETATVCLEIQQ

[3] = molecular target: AMP-activated protein kinase, AMPK (Homo sapiens) (UniProt P54646+O43741+P54619+Q9UGJ0+Q9Y478+Q13131+Q9UGI9); assay: AMP-dependent Kinase enzyme assay. An in vitro enzyme assay that detects ADP turnover that is directly proportional to AMPK activity. This uses naive AMPK that is activated during the assay with MK-8722; format: functional; conditions: 30 µM
[4] = molecular target: Sialic acid-binding Ig-like lectin 9 (Homo sapiens) (UniProt Q9Y336); assay: Hs-Siglec9 ALPHAscreen SOP 20170721; conditions: 10 µM
Trypanosoma cruzi = assay: Trypanosoma cruzi phosphomannomutase and mannose-1-phosphate guanylyltransferase assay; format: functional; conditions: 10 µM
[5] = molecular target: T2, Arginase-2, mitochondrial (Homo sapiens) (UniProt P78540); assay: in vitro enzyme assay to detect the production of urea directly proportional to the activity of Arginase II; format: functional; conditions: 33.3 µM; note: in the data most compounds retested in dose-response had high values
T2 sequence (whole entry): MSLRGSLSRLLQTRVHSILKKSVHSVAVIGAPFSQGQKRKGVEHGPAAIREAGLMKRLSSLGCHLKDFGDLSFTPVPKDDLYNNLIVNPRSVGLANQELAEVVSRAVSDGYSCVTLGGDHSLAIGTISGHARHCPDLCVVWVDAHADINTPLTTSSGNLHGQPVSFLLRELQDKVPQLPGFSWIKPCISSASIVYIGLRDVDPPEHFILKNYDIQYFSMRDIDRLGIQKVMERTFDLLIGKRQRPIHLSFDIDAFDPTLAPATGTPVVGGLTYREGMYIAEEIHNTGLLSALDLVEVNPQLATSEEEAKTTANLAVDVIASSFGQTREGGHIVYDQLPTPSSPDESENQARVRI

[6] = molecular target: T3, Proteasome subunit beta (Trypanosoma cruzi) (UniProt O96673); assay: Trypanosoma cruzi proteasome chymotrypsin-like activity (TcProtChymo) assay.; note: in the data most compounds retested in dose-response had high values; format: functional; conditions: 9.37 µM
T3 sequence (whole entry): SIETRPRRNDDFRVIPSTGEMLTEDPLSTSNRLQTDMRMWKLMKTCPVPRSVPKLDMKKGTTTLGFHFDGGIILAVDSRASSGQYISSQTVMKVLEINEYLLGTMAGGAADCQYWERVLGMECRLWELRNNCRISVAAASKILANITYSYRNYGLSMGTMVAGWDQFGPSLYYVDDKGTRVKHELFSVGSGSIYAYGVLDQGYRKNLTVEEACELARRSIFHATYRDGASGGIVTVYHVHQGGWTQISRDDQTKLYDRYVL

Homo sapiens = species on record: Homo sapiens; assay: To identify inhibition of the IFN signalling (Jak-Stat) pathway via expression of an eGFP reporter gene under the control of an IFN-stimulated response element (ISRE) containing MxA promoter.; format: functional; conditions: 30 µM
[7] = molecular target: T4, Tyrosyl-tRNA synthetase, putative (Trypanosoma cruzi (strain CL Brener)) (UniProt Q4DSP6); assay: Trypanosoma cruzi tyrosyl tRNA synthetase (TcYRS) _High Tyrosine SOP; format: functional; conditions: 30 µM; note: in the data most compounds retested in dose-response had high values
T4 sequence (whole entry): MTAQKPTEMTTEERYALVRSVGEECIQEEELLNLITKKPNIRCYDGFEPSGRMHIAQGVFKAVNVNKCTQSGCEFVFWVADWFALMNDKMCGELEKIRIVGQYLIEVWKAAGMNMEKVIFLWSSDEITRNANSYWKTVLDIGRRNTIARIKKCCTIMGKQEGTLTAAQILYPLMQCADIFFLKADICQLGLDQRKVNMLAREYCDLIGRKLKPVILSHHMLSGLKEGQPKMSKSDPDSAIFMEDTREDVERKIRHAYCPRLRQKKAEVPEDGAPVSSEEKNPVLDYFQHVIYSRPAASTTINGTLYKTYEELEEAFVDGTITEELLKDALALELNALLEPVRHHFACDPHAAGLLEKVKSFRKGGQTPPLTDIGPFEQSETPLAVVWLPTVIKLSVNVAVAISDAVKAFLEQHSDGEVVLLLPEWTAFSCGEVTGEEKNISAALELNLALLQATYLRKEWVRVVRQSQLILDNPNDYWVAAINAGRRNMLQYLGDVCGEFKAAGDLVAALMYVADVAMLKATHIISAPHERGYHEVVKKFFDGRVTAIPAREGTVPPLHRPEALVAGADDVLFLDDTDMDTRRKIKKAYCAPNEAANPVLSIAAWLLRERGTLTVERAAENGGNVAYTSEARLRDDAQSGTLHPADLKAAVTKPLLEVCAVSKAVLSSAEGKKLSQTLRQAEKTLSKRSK

[8] = molecular target: T4, Tyrosyl-tRNA synthetase, putative (Trypanosoma cruzi (strain CL Brener)); assay: Trypanosoma cruzi tyrosyl tRNA synthetase (TcYRS) SOP; format: functional; conditions: 30 µM
[9] = molecular target: Chromo domain-containing protein 1 (Saccharomyces cerevisiae (strain ATCC 204508 / S288c) (Baker's yeast)) (UniProt P32657); assay: ScCHD-1 Enzyme Inhibition Assay; format: functional; conditions: 30 µM; note: in the data most compounds retested in dose-response had high values
Chromo domain-containing protein 1 (Saccharomyces cerevisiae (strain ATCC 204508 / S288c) (Baker's yeast)), sequence (P32657 whole entry, the tested form may be a part): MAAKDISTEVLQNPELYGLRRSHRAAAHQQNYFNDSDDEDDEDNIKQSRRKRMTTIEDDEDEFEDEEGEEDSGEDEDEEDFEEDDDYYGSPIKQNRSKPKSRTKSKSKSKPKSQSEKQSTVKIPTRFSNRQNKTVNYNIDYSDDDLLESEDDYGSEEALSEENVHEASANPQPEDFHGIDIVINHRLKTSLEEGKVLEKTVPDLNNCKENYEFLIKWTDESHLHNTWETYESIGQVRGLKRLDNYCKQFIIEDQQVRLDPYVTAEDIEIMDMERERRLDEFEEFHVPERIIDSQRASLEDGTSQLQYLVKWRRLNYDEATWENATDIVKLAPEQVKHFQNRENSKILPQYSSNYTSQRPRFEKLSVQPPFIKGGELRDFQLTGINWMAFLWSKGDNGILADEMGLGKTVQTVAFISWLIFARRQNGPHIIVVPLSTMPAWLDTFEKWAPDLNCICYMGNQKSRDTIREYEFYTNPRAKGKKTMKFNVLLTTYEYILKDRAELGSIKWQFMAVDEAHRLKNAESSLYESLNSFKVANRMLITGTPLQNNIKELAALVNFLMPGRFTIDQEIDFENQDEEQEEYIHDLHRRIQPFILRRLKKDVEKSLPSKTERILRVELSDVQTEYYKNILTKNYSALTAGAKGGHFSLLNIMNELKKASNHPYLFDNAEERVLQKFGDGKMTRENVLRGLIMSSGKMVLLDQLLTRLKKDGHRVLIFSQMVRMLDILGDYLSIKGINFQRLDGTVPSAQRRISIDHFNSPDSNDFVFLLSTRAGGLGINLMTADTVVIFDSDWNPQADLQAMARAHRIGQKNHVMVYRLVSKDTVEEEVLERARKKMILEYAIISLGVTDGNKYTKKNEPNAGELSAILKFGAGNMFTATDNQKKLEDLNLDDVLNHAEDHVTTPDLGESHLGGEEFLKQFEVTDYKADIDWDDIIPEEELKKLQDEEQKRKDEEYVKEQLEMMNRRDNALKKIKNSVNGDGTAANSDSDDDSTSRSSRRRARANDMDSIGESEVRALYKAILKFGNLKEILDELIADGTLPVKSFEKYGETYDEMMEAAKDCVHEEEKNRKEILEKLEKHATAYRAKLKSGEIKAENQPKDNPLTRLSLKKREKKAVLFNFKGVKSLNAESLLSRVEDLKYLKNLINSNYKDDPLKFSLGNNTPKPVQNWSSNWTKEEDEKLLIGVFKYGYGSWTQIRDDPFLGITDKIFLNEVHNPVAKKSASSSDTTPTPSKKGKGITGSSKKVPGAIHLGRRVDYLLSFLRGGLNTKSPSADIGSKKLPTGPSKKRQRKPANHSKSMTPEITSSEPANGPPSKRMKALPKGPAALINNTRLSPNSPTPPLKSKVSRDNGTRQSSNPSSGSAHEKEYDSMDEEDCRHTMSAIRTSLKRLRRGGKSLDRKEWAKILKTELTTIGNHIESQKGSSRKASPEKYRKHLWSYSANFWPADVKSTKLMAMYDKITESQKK

Sialic acid-binding Ig-like lectin 9 (Homo sapiens), sequence (Q9Y336 whole entry): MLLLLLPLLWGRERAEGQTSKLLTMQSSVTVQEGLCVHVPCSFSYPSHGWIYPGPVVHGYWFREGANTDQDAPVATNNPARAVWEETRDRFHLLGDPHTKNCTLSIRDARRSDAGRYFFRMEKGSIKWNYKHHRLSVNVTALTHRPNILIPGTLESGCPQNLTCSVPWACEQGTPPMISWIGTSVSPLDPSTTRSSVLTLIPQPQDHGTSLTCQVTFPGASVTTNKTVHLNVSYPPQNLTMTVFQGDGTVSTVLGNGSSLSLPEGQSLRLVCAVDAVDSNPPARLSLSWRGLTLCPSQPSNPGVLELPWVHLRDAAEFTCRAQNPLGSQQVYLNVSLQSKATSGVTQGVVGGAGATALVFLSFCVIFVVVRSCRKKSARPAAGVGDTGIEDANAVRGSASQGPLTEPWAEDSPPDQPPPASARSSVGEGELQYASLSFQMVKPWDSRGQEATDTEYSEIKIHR
Protein translocase subunit SecA (Escherichia coli (strain K12)), sequence (P10408 whole entry): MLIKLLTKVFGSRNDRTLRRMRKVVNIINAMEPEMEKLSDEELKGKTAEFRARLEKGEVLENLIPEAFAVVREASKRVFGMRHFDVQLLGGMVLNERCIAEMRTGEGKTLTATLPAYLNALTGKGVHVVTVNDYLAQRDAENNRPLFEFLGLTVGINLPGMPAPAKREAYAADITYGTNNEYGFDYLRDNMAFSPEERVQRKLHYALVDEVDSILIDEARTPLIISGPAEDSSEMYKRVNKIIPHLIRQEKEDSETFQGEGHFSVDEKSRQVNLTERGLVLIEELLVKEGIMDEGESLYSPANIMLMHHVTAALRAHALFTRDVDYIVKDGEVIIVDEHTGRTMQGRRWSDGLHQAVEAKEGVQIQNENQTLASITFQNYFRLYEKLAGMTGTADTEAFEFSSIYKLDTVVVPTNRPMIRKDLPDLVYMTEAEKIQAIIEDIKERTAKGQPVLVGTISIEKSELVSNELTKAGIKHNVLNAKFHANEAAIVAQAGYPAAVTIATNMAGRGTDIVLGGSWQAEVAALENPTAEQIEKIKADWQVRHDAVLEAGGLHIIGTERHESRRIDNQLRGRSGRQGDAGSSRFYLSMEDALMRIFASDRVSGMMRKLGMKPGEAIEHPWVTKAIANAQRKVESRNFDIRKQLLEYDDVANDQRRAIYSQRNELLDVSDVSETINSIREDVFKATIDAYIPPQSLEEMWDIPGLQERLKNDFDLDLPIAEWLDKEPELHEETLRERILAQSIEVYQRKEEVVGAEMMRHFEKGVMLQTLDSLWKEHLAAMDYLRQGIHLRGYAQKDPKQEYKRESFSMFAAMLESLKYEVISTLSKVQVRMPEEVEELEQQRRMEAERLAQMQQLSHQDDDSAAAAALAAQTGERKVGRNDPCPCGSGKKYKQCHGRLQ

## CC(=O)Nc1nc(C(=O)Nc2ccc(N3CCCCC3)nc2)cs1
[1]
  Percent Effect: -1.91%
[2]
  Percent Effect: -3.8%
[3]
  Percent Effect: 22.9%
[4]
  Percent Effect: 0.734%
Trypanosoma cruzi
  Percent Effect: -3.18%
[5]
  Percent Effect: -1.5%
[6]
  Percent Effect: 10.6%
Homo sapiens
  Percent Effect: 11.2%
[7]
  Percent Effect: 9.38%
[8]
  Percent Effect: 10.1%
[9]
  Percent Effect: -11.6%

## O=C(NCC1CCOCC1)[C@@H]1C[C@@H]2CCN(Cc3ccco3)C[C@H]2O1
[1]
  Percent Effect: -0.876%
[2]
  Percent Effect: 5.33%
[3]
  Percent Effect: -1.12%
[4]
  Percent Effect: 6.61%
Trypanosoma cruzi
  Percent Effect: -5.02%
[5]
  Percent Effect: -54.7%
[6]
  Percent Effect: 10.1%
Homo sapiens
  Percent Effect: -10.2%
[7]
  Percent Effect: 2.08%
[8]
  Percent Effect: 7.5%
[9]
  Percent Effect: -6.48%

## CCCc1noc(CN2CCCC2c2ccsc2)n1 (stereo unspecified)
[1]
  Percent Effect: -2.78%
[2]
  Percent Effect: -10.1%
[3]
  Percent Effect: -1.69%
[4]
  Percent Effect: -2.76%
Trypanosoma cruzi
  Percent Effect: 1.04%
[5]
  Percent Effect: -8.37%
[6]
  Percent Effect: 3.19%
Homo sapiens
  Percent Effect: 11.1%
[7]
  Percent Effect: 0.493%
[8]
  Percent Effect: 1.27%
[9]
  Percent Effect: 6.54%

## COCCNS(=O)(=O)c1ccc2c(c1)CCN(C(=O)c1cncn1C)C2
[1]
  Percent Effect: -1.62%
[2]
  Percent Effect: 6.94%
[3]
  Percent Effect: -17.1%
[4]
  Percent Effect: 2.73%
Trypanosoma cruzi
  Percent Effect: -1.46%
[5]
  Percent Effect: 6.62%
[6]
  Percent Effect: 22.1%
Homo sapiens
  Percent Effect: 6.15%
[7]
  Percent Effect: 7.37%
[8]
  Percent Effect: 10.3%
[9]
  Percent Effect: -2.12%

## O=C(c1cscn1)N1CCC2(CCN(Cc3cccs3)CC2)C1
[1]
  Percent Effect: -5.71%
[2]
  Percent Effect: 8.11%
[3]
  Percent Effect: 6.09%
[4]
  Percent Effect: -2.27%
Trypanosoma cruzi
  Percent Effect: 0.489%
[5]
  Percent Effect: 2.23%
[6]
  Percent Effect: 19%
Homo sapiens
  Percent Effect: 9.36%
[7]
  Percent Effect: 1.08%
[8]
  Percent Effect: 15.4%
[9]
  Percent Effect: 0.482%

## CC(C)n1cc(CN2CCCN(C(=O)c3ccc[nH]3)CC2)cn1
[1]
  Percent Effect: -1.88%
[2]
  Percent Effect: 13.5%
[3]
  Percent Effect: -0.748%
[4]
  Percent Effect: -5.21%
Trypanosoma cruzi
  Percent Effect: 2.73%
[5]
  Percent Effect: 15.8%
[6]
  Percent Effect: 20.2%
Homo sapiens
  Percent Effect: -10.5%
[7]
  Percent Effect: 12.9%
[8]
  Percent Effect: 13.4%
[9]
  Percent Effect: -0.327%

## CCc1nc(C(=O)N2CCN(C)CC2C)nn1-c1ccccc1Cl (stereo unspecified)
[1]
  Percent Effect: -3.02%
[2]
  Percent Effect: 15.8%
[3]
  Percent Effect: 15.7%
[4]
  Percent Effect: -9.77%
Trypanosoma cruzi
  Percent Effect: -7.19%
[5]
  Percent Effect: 0.36%
[6]
  Percent Effect: 8.04%
Homo sapiens
  Percent Effect: 12.9%
[7]
  Percent Effect: 5.42%
[8]
  Percent Effect: 11.1%
[9]
  Percent Effect: -9.77%

## CSC(C)C(=O)N1CCCN(Cc2cscn2)CC1 (stereo unspecified)
[1]
  Percent Effect: -3.08%
[2]
  Percent Effect: 18.4%
[3]
  Percent Effect: 1.3%
[4]
  Percent Effect: -6.37%
Trypanosoma cruzi
  Percent Effect: -1.13%
[5]
  Percent Effect: -3.45%
[6]
  Percent Effect: 15.9%
Homo sapiens
  Percent Effect: 9.75%
[7]
  Percent Effect: 4.41%
[8]
  Percent Effect: 9.76%
[9]
  Percent Effect: -13.2%

## Cc1ccc2ncnc(N3CCOCC3c3c(C)nn(C)c3C)c2c1 (stereo unspecified)
[1]
  Percent Effect: -3.4%
[2]
  Percent Effect: 5.33%
[3]
  Percent Effect: -4.79%
[4]
  Percent Effect: 3.91%
Trypanosoma cruzi
  Percent Effect: -0.487%
[5]
  Percent Effect: -0.521%
[6]
  Percent Effect: 16%
Homo sapiens
  Percent Effect: 21.1%
[7]
  Percent Effect: 6.01%
[8]
  Percent Effect: 8.64%
[9]
  Percent Effect: -5.67%

## CC(C)(C)c1ncc(C(=O)NCCNC(=O)c2ccccc2)s1
[1]
  Percent Effect: -3.42%
[2]
  Percent Effect: 21.1%
[3]
  Percent Effect: -4.68%
[4]
  Percent Effect: 1.92%
Trypanosoma cruzi
  Percent Effect: -3.64%
[5]
  Percent Effect: 0.36%
[6]
  Percent Effect: 10.7%
Homo sapiens
  Percent Effect: 12.2%
[7]
  Percent Effect: 7.39%
[8]
  Percent Effect: 18.5%
[9]
  Percent Effect: -4.66%

## CC(O)CN1CCC(CNCc2ccc(S(C)(=O)=O)cc2)CC1 (stereo unspecified)
[1]
  Percent Effect: -2%
[2]
  Percent Effect: 19.2%
[3]
  Percent Effect: -8.77%
[4]
  Percent Effect: 13.4%
Trypanosoma cruzi
  Percent Effect: 2.15%
[5]
  Percent Effect: 8.64%
[6]
  Percent Effect: 24.5%
Homo sapiens
  Percent Effect: 5.76%
[7]
  Percent Effect: 4.3%
[8]
  Percent Effect: 15%
[9]
  Percent Effect: -7.9%
